Test results as given in the supplement of paper PMC12632987.
The full ranking holds about 4,500 sequences; the median of “median log2 fold change of GCK-ALFA target abundance (FLAG IP / Myc IP barcode read proportion)” is about 0.078, and the lowest 2% start at about -0.6. Shown is part of a subset that was picked to be rich in the lowest values.

B1: GBRAP_160_4385 (protein)
chain: AAALAALAKEIEALRKEFEEEAKDLNTEETRTLAIGVLAEVAALAWENEAISEETKDKIFAIIDEAIEELKANKDAPPEEIVAITTEAFDKIIALVKAEA
B2: GBRAP_160_4108 (protein)
chain: SAGAEAILADFREVFAEVLELWDEVSPEELVAYYEVETGSVIMDAMENYGLSDETADRLLDIRDEAAARLLAHGNVSREEVERILAEALARIEAAVAAAA
B3: GBRAP_9_7157 (protein)
chain: MEELIEKVEEVIEDMLEEIKEVVPEEVKPAVEKRREEVKKRLEELGEDENATEEEIIEEAERLVRETLEEMKKLVDPETAKIVEAIALTAELEIEEIGEE
B4: GBRAP_184_5064 (protein)
chain: KIYEETIEVTNLEEAKEKMKELKEKIKNFKGDLIVHLKLPEFNKEIVKAILDELAEIKKAGYAKNITLGIDADTTEEEVDFLISTADEKGINVVVALREE
B5: GBRAP_160_4175 (protein)
chain: SEKLEEAEKKIKEIFEEAYKMMEGESAEERAAIVAVAFGEIILYLEEKGLLTDETEAKIDEIEDEAVEYILENPDLTEEELRELLEESAEKIIKALKENS
B6: GBRAP_160_4178 (protein)
chain: SEKIEEAEEEIEEIFEEAYEMMKGQTAEERAAIVDVAFGEIILYLEEKGLLTDETEAKIDEIRDETVSYILANPDLTDEELRELLEEAAEEIIEALRENS
B7: GBRAP_52_6269 (protein)
chain: MKELAEKLAKEFIETSLNGTEEEVKEFAKKLVETESQELIELMLEIVVEMAKSLNAEELEKLLDAFLILEDELEEAGKDTLPAEDAAAELAKLYMEKLKE
B8: GBRAP_52_5996 (protein)
chain: AEARIRALAEELVAAVLAGDEERVRAILRRIAAELSDEEIVETVRLATRLLARDPRATLEDLARFIDIVEEVLEEEGKSDRLIADVLGAIAEAIAEVEAE
B9: GBRAP_52_5997 (protein)
chain: REERIEALARELVEATLAGDDERVRALLRRIAAELSDEEIVETVRLATRLLERDPRATLEDLANFIDLVEDVLEEEGKSDELIARVLGAIAEAIYEAELE
B10: GBRAP_39_5719 (protein)
chain: EEEEEAENIFSYYEAVGAKKMYERGISLDELFAELYARARELAADDPELAAALDELRALAEAAGDEAKLAAAGLMSRLVEGEPREEILADAEKLIAYLKS
B11: GBRAP_128_3452 (protein)
chain: STEEKVKKAEELMNKIIESSDEEVPALAAELVDLIGESDDESAKAIAEVIIKKIPELSEEKLEILADVFVARRPELTPEKQEVLNEIAVAIGEEILEKEE
B12: GBRAP_125_2964 (protein)
chain: SEEEDLEALATLAKALGFDEDDVEEAVRLARKFGFKNTLIALFLAEGYDEVADLVEKLTEEEAKEVLKRLAEEIKKNPELTPEEVVKLAKELFEEVIAKK
B13: GBRAP_160_4000 (protein)
chain: MEEIEELKEEIEEIIDETIAAMEGLTPEERLTLVRGMVGEIIQLVEDSPAVSDEAEDEIAELGDELVEEVEANRDAPLEVWRELLERFLEEIKKILDKEE
B14: GBRAP_11_2888 (protein)
chain: KKEKLKELAELARKIAELIEKLLEEGTDNEELLKEIEKLLKELEKLTKEYADKGSQKLTEIAKELFKKALEDPENRKEYLEELLAAVRVLEGDYLLEYEE
B15: GBRAP_128_3538 (protein)
chain: SLEEVKKRAREVMEKIKNSSVEEAYEITKEFLEELKSLSLEEVEAAIEVLEELLPELSAEKLEAIADAMREMRPTLSPEKQRLVADLQVEALNEAEEKEE
B16: GBRAP_35_5578 (protein)
chain: EDKEMLLETVRDLAEATIEAIKEGDLDLAIALLEALLRTAELAVEELANDAEALEEIAALLERVIAAIKEHLADDPRVQALLARLEALLARTKALLAAVK
B17: GBRAP_184_5199 (protein)
chain: KVLEIEVTVSNLEEAKKKMEEILAKAKEEKADLLLILDLKTSTKEIIETIMNALGKIKKEGYAPNVLVELEGDLSDENIDLAFKLADEAGVSLVIALPEE
B18: GBRAP_11_2855 (protein)
chain: KKEKLKEIAELAKKAIELLKELLKKGVDDKELQKKIKELLEKLLELVKKYLDEASVKLAKEALESFKKSLEDPENKEKYINESLAFLEVLLGDVLLEIDE
B19: GBRAP_139_3755 (protein)
chain: SKTEEAIKEIVELVKDPNATLEEIEEKVKEIAKELDEESIKKVLKAAAEAAKSLSVERIEELEERFIKILKEEGRSEDVIDFLEGEFNEAAALSAYREEL
B20: GBRAP_196_5419 (protein)
chain: SLVQEARKINEEAEKRLKATDKEVTVVVSTGDLERHREAVEKAIDYAKEHPDELVLLVFMDDLETALEAARYAKELAEKEGVDLVVEVASRELEEHPDEE
B21: GBRAP_14_3875 (protein)
chain: MEEIKKIIDDMVAEIVAFVKEVSPEIAPEVEKRLNEIREKTLARIEETGDPLAAFDAMEEEMIAAMEEITADLPEEDRTAILAELRVRLAEARYRIDEVL
B22: GBRAP_150_3934 (protein)
chain: DLEELLLLAESVADLLDLALNEGIDRLKALKRAQELLKDLIKEADEELKEIAKKAQELIKKAIKLEEEGGEEKEIKKLLKKAQELAKELAKELEKKIEEE
B23: GBRAP_11_2819 (protein)
chain: MDEVVKELIEVLKKLAEAADKYLKEDVGDEELLKKIEELAKKALELAKKLNDPAVIREAQAILDTVEEAKKDPANREQYVANARAGARTLLANLEEEAEE
B24: GBRAP_35_5522 (protein)
chain: DSDTLTVEMLVATIEDLTLAVPDMDVETAVQIATQLIKAAEELAKDIKNNVEGLKKLRDALAKLRDALEKHYGDDPLAQQVIAQIDKLIAEIDKMIKEAK
B25: GBRAP_95_7082 (protein)
chain: EEDLETLEDLAQTAIDLYEAGFEEQAARAAKAAAEELEELGYKVADKELLTKLLTYAADLAPKYFDEEEIERWLKIAEATGAPQSIIDALRAALAAKKAA
B26: GBRAP_125_2963 (protein)
chain: SEEEDLKALATLAKALGFDEDDVAEAVELARKFGIKNTVIALFLAEGYEEVAELVEKLTEEEVREVLKELAKEIEANPDLTPEEVVELAKKLLEKKIAKK
B27: GBRAP_39_5686 (protein)
chain: EEEEENEDVVSYLEGLAAKYLYETGKSLEEAFEEAKKILLKLAEEHPELKELIEKLIELAEKKGEEAKLALIGIAVLVKQGTPLEEIKENIEKVIAYFES
B28: GBRAP_39_5685 (protein)
chain: EEEEEDENVVSYLEGLAAARLYETGKSLEELFEEAKKILKALAKEEPELKELIEELIELAEKKGDEAKLALIGIAVLVEEGTPLEEIKENIEKVINYFKK
B29: GBRAP_125_3124 (protein)
chain: AEAQALADLAAVLKALGFDDEDVAEAVELAAAHSIRGTLYAALLALGDEEGADLVAKLTEEQTKEVVAAVNAWLKAHPDATPEEVKEKLLALLKEAVAAS

The binders below were run against GABARAP, O95166 (assay: median log2 fold change of GCK-ALFA target abundance (FLAG IP / Myc IP barcode read proportion) (log2 ratio); each designed protein is fused to an ALFA-tag nanobody in HEK293 cells to bring the named protein to FLAG-tagged glucokinase (GCK); Myc marks an untargeted standard; higher = target protein stabilised (more abundant)). Conditions: target protein: 3xFLAG-MCP-GCK-ALFA reporter; HEK293 landing pad (RPLP).
Chain of GABARAP, O95166 (O95166 whole entry, the tested form may be a part): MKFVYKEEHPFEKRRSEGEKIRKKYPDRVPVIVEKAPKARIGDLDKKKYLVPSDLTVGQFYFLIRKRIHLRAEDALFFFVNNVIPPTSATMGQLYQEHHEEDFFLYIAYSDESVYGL
Summary of the method: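 An ALFA-nanobody-fused binder library was recombined into HEK293 landing-pad cells and induced with 2 μg mL^−1 doxycycline. Cells were transfected with a plasmid expressing a FLAG-tagged target and a Myc-tagged standard. After 48 h, lysates underwent anti-FLAG and anti-Myc immunoprecipitation, and circular RNA barcodes were reverse transcribed, amplified and sequenced. Target abundance is the per-binder median log2 ratio of FLAG to Myc barcode read proportions. Barcodes needed ≥10^−7 proportion in both replicates, binders ≥3 barcodes per replicate, and a 10^−6 pseudocount was added; the two replicates were pooled.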
B1 was tested, and the “median log2 fold change” value was -0.171.
For B2, the “median log2 fold change” value was -0.764.
For B3, the “median log2 fold change” value was -0.11.
For B4, the “median log2 fold change” value was 0.127.
With B5 the “median log2 fold change” value was -0.178.
In the case of B6, the “median log2 fold change” value is reported as -0.598.
For B7, the “median log2 fold change” value was 0.267.
For B8, the “median log2 fold change” value was -0.179.
B9 was tested, and the “median log2 fold change” value was -0.74.
In the case of B10, the “median log2 fold change” value is reported as 0.194.
With B11 the “median log2 fold change” value was 0.274.
For B12, the “median log2 fold change” value was -0.94.
B13 was tested, and the “median log2 fold change” value was -0.0825.
For B14, the “median log2 fold change” value was -0.0328.
In the case of B15, the “median log2 fold change” value is reported as 0.273.
With B16 the “median log2 fold change” value was -0.85.
For B17, the “median log2 fold change” value was -0.0295.
For B18, the “median log2 fold change” value was 0.193.
B19 was tested, and the “median log2 fold change” value was 0.234.
B20 was tested, and the “median log2 fold change” value was 0.0489.
For B21, the “median log2 fold change” value was 0.256.
With B22 the “median log2 fold change” value was 0.0862.
In the case of B23, the “median log2 fold change” value is reported as 0.324.
With B24 the “median log2 fold change” value was -0.0356.
B25 was tested, and the “median log2 fold change” value was 0.268.
In the case of B26, the “median log2 fold change” value is reported as -0.725.
For B27, the “median log2 fold change” value was 0.293.
With B28 the “median log2 fold change” value was -0.604.
For B29, the “median log2 fold change” value was -0.452.
